Active and inactive are the calls of the source.

Assay [1] concerns Human papillomavirus type 1a protein E7 (residues 44-93). Put plainly: HPV1a E7 fragment binders on microarrays, primary screen, biochemical, small-molecule microarray, residues 44-93, 635 nm fluorescence (AID 1108).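 Note: E7 fragment applied at 1 µg/mL in TBST for 1 h at 4 C; score combines spot fluorescence with its signal to noise ratio.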 Conditions: small-molecule microarray binding, fluorescence 635 nm; higher = more signal.
The nature of assay [2]: modulators of HCV replicon luciferase signal, primary screen, HCV replication inhibitor project, Huh7 cells, luciferase reporter (AID 1109).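 Note: huh7 hepatoma cells harbouring a luciferase neomycin HCV replicon reporter; luciferase luminescence as measure of HCV replicon replication; test concentration not given here.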 As to conditions: 48 h, higher = more signal. On the technique in general: In antiviral work, replicon cells carry a viral genome segment that copies itself.
Assay [3] addresses Left-right determination factor 2 (Homo sapiens) (UniProt O00292). Put plainly: LEFTY2 binders on small-molecule microarrays, primary screen, biochemical, small-molecule microarray, 635 nm fluorescence scan (AID 1110). As to conditions: LEFTY2 binding, higher = more signal.
Assay [4] concerns the target Calmodulin-1 (Homo sapiens) (UniProt P0DP23). Put plainly: CALM1 binders on microarrays, EGTA buffer, profiling panel, biochemical, small-molecule microarray, Cy5-labelled CALM1 (AID 1111).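 Note: labelled calmodulin applied in Tris saline Tween buffer holding calcium plus EGTA and DTT.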 Conditions: Cy5-CALM1 binding fluorescence, higher = more signal.
The target is the same in assay [5]. Put plainly: calcium-bound CALM1 binders on microarrays, profiling panel, artefact control for SMM control-protein annotation, biochemical, small-molecule microarray, Cy5-labelled CALM1, plus calcium (AID 1112).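 Note: score merges spot fluorescence with signal to noise from triplicate slides.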 Conditions: Cy5-CALM1 binding fluorescence, higher = more signal.
A short description of assay [6]: small-molecule microarray binders of probe aWnt5a, primary screen, biochemical, biotinylated probe, 635/667 nm fluorescence (AID 1113).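 Note: score merges 667 nm fluorescence intensity with signal-to-noise per printed feature.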 As to conditions: higher = more signal.
Assay [7] can be described thus: small-molecule microarray binders of probe aShh, primary screen, biochemical, biotinylated probe, 635/667 nm fluorescence (AID 1114).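 Note: probe is biotin-labelled aShh protein from a stem cell growth factor screen; measures binding of labelled protein to compounds printed on the slide; score merges feature fluorescence at 667 nm with signal-to-noise.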 Conditions: higher = more signal.
The nature of assay [8]: small-molecule microarray binders of probe aNog, primary screen, biochemical, biotinylated probe, 635/667 nm fluorescence (AID 1115).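 Note: probe is biotinylated aNog protein used at 0.15 µg/mL for 1 h at 4 C; z-score combines 667 nm fluorescence of each spot with its signal to noise.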 As to conditions: higher = more signal.
Assay [9] addresses Torsin-1A-interacting protein 1 (Homo sapiens) (UniProt Q5JTV8). Put plainly: LAP1 binders from COS7 cell lysate, primary screen, small-molecule microarray, 635/667 nm fluorescence (AID 1116). As to conditions: COS7-hLAP1 lysate binding, 635 nm fluorescence, higher = more signal.
Assay [10] has as its target Alpha-bungarotoxin (Bungarus multicinctus) (UniProt P60615). Put plainly: alpha-bungarotoxin binders on microarray, profiling panel, artefact control for SMM control protein annotation, biochemical, small-molecule microarray, Alexa647 label, 635/667 nm fluorescence (AID 1117). Conditions: alpha-BTX-A647 binding fluorescence, higher = more signal.
In assay [11] the target is Albumin (Bos taurus) (UniProt P02769). Put plainly: bovine serum albumin binders on microarray, profiling panel, artefact control for SMM control protein annotation, biochemical, small-molecule microarray, Alexa647 label, 635/667 nm fluorescence (AID 1118).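 Note: score merges 667 nm emission intensity and signal-to-noise per printed compound spot.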 As to conditions: BSA-A647 binding, fluorescence 635 nm, higher = more signal.
Chain of Albumin (Bos taurus) (P02769 whole entry, looked up): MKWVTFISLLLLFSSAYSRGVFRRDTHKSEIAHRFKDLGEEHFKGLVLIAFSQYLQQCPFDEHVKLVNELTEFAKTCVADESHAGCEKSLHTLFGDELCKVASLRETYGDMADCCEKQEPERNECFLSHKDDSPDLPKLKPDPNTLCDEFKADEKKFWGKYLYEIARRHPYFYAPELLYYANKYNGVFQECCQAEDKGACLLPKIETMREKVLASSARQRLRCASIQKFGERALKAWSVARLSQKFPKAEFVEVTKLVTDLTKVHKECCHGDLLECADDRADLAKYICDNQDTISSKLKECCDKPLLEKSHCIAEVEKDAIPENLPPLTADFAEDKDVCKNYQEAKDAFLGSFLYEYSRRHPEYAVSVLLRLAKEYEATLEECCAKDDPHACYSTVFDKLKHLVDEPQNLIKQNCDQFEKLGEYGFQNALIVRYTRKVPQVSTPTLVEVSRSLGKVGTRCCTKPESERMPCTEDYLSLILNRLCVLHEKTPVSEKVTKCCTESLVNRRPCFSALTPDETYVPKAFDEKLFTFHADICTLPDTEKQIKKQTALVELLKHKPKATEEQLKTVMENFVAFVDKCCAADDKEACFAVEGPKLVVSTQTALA
Assay [12] in a line: small-molecule microarray binders of probe aXIP, primary screen, biochemical, NeuroSMM set, 635/667 nm fluorescence (AID 1119).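 Note: probe is the protein aXip251-270 applied at 1 µg/mL to compound-printed slides; binding of probe to printed compounds measured as 667 nm fluorescence plus signal to noise.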 As to conditions: higher = more signal, called active from +8 up or from −8 down.
Assay [13] can be described thus: small-molecule binders of probe aNOTCH3, primary screen, biochemical, small-molecule microarray, 635/667 nm fluorescence (AID 1120).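 Note: probe is a biotin-tagged antibody raised against NOTCH3 rather than NOTCH3 protein; score merges spot fluorescence near 667 nm with spot signal to noise.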 As to conditions: higher = more signal.
A short description of assay [14]: small-molecule binders of probe aNOTCH2, primary screen, biochemical, small-molecule microarray, 635/667 nm fluorescence (AID 1121).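 Note: score merges feature fluorescence read at 667 nm with its signal to noise.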 As to conditions: higher = more signal.
Assay [15] addresses Carbonic anhydrase 2 (Homo sapiens) (UniProt P00918). Put plainly: CAII small-molecule binders, profiling panel, biochemical, small-molecule microarray, Alexa647-labelled CAII (AID 1122). As to conditions: CAII-A647 binding fluorescence, higher = more signal.
The nature of assay [16]: COS7 lysate on small-molecule microarray, probe aHis, 635 nm (AID 1123).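 Note: z-score combines 667nm fluorescence intensity with signal-to-noise per printed compound spot.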 Conditions: COS7 cell lysate, fluorescence, higher = more signal.
The nature of assay [17]: compound binding in COS7 lysate, probe aLAP1, primary screen, cell lysate, small-molecule microarray (AID 1124).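 Note: lysate comes from COS7 cells expressing LAP1 and is applied at 0.3 µg/mL; score merges spot fluorescence near 667 nm with signal-to-noise over triplicate slides.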 As to conditions: probe aLAP1, fluorescence, higher = more signal.
The subject of assay [18] is Sam68 (KHDRBS1). Put plainly: Sam68 small-molecule binders, primary screen, biochemical, small-molecule microarray, 635 nm fluorescence (AID 1125).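 Note: score merges 667 nm channel intensity with signal to noise over triplicate slides.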 Conditions: small-molecule microarray binding, higher = more signal.
Assay [19] deals with Chordin-like protein 2 (CHRDL2). Put plainly: CHRDL2 small-molecule binders, primary screen, biochemical, small-molecule microarray, 635 nm fluorescence (AID 1126).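 Note: printed compound slides probed with Chrdl2 protein at 4 µg/mL for 1 h at 4 C; score merges 667 nm emission intensity with signal to noise over three replicate slides.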 As to conditions: small-molecule microarray binding, fluorescence 635 nm; higher = more signal.
The target in assay [20] is Concanavalin-A (Canavalia ensiformis) (UniProt P02866). Put plainly: ConA small-molecule binders, primary screen, artefact control for SMM control protein annotation, biochemical, small-molecule microarray, Alexa647 label, 635 nm (AID 1127).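 Note: z combines 667 nm emission intensity with signal-to-noise across three replicate slides.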 Conditions: ConA-A647 binding fluorescence, higher = more signal.
Chain of Concanavalin-A (Canavalia ensiformis) (P02866 whole entry, looked up): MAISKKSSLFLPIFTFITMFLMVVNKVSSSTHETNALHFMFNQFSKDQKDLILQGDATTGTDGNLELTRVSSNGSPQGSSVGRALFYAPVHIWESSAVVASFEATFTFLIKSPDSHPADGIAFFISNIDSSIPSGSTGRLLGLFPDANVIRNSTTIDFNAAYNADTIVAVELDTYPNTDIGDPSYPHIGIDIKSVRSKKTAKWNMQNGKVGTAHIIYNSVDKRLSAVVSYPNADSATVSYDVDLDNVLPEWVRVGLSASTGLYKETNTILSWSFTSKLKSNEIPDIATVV

Chain of Left-right determination factor 2 (Homo sapiens) (O00292 whole entry, looked up): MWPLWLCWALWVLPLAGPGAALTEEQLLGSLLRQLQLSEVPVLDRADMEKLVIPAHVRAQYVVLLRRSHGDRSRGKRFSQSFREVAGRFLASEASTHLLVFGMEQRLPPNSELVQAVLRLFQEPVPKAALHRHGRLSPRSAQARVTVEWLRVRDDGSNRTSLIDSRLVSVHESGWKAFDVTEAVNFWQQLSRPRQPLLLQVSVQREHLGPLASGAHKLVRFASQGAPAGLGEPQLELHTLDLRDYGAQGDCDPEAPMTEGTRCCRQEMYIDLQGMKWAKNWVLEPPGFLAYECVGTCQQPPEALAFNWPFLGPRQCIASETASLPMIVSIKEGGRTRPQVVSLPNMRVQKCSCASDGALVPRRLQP
Chain of Alpha-bungarotoxin (Bungarus multicinctus) (P60615 whole entry, looked up): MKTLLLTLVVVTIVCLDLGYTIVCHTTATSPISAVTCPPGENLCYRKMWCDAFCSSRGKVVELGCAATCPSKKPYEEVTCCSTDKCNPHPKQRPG
Chain of Torsin-1A-interacting protein 1 (Homo sapiens) (Q5JTV8 whole entry, looked up): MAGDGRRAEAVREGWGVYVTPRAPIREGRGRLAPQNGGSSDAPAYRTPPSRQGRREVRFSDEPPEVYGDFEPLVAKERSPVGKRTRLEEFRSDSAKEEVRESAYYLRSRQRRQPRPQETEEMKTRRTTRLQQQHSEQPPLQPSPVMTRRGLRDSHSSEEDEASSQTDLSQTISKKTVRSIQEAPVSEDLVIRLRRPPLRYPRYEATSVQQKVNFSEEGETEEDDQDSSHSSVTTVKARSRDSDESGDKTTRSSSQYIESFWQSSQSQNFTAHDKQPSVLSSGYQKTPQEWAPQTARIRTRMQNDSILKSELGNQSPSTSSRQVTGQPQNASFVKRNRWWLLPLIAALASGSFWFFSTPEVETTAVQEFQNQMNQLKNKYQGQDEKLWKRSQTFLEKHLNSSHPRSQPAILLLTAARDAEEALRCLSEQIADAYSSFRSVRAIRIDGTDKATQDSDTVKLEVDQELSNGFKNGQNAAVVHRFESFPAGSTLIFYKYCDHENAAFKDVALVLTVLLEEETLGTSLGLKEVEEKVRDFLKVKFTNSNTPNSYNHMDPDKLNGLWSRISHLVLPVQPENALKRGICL

Regarding `C=CCNC(=O)[C@@H]1[C@H]2C(=O)O[C@H](c3ccccc3)[C@H](c3ccccc3)N2[C@H](c2ccc(O)cc2)[C@@]12C(=O)Nc1ccc(C#CCCO)cc12`, the composite z-score was -0.379 in assay [1]; -0.144 in assay [3]; -0.0464 in [4]; 0.0653 in assay [5]; -0.0792 in assay [6]; -0.484 in assay [7]. The composite z-score was -0.372 in assay [8]; -0.275 in [9]; -0.04 in assay [10]; 0.803 in assay [11]; -0.186 in assay [13]; -0.149 in assay [14]. Also, the composite z-score in assay [15] was 0.761; in assay [16], 1.55; in assay [17], 0.71; in [18], 0.277; in assay [19] it was -1.31; in [20], 0.0196. The molecule also displayed a z-score in [2] of -0.439. Moreover, the composite Z-score in [12] is -0.588 (inactive).
With `CC1(C)[C@@H]2CC(C(O)C3C=CC4C(=O)N(c5ccccc5)C(=O)C4N3Nc3ccccc3F)=C[C@@H]1C2` (stereo not given in full), the composite z-score in assay [1] was 1.4; in assay [3], 0.501; in [4], 1.18; in assay [5], -0.229; in assay [6], 0.164; in [7], 0.0639. Besides, the composite z-score in assay [8] was -0.256; in [9], 1.34; in assay [10] it was 1.12; in [11], 0.844; in assay [13], 0.272; in [14] it was -0.229. In addition, the composite z-score was found to be 0.571 in [15]; 2.66 in assay [16]; 0.405 in assay [17]; 1.29 in assay [18]; 0.0364 in [19]; 1.09 in assay [20]. In assay [2], this molecule registered a z-score of -3.15. For the same molecule, the composite Z-score in assay [12] was 0.0252 (inactive).
Consider `O=C1N(Cc2ccccc2)c2ccccc2[C@H]2OC(c3ccc(OCCCO)cc3)=N[C@@]12CCS(=O)(=O)c1ccccc1`, for which the composite z-score in assay [1] is 1.46; in [3] it was 0.479; in [4], 1.76; in assay [5], -0.465; in [6] it was 0.0317; in assay [7], 0.435. Further, the composite z-score is 0.347 in assay [8]; 0.557 in assay [9]; 0.977 in assay [10]; 0.273 in [11]; 0.0538 in [13]; -0.112 in [14]. The composite z-score in [15] turned out to be 0.692; in assay [16] it was 2.83; in assay [17] it was 0.948; in assay [18], 1.29; in [19], 0.376; in assay [20], 0.54. This molecule came in with a z-score in assay [2] of -2.22. In assay [12], the composite Z-score is -0.313 (inactive).
On to `COCC(=C=CC[C@@H](O)c1ccccc1OCCO)C[C@@H](O)c1ccccn1`, for which the composite z-score in assay [1] was 0.968; in [3] it was 0.289; in assay [4], -0.153; in assay [5], -0.514; in assay [6], -0.124; in assay [7], -0.0119. In addition, the composite z-score in assay [8] is 0.099; in [9], -0.246; in assay [10], 0.34; in assay [11] it was -0.203; in [13], -0.0043; in [14], -0.117. Also, the composite z-score is 0.777 in assay [15]; 1.28 in assay [16]; 0.583 in [17]; 0.86 in assay [18]; -0.0696 in [19]; 0.742 in assay [20]. In assay [2], this molecule displayed a z-score of -0.979. For the same molecule, the composite Z-score in assay [12] was -0.422 (inactive).
Turning to `COC(=O)[C@@]1(Cc2ccc(OC)cc2)[C@H]2c3cc(C(=O)N4CCCC4)n(CCF)c3C[C@H]2CN1C(=O)c1ccccc1`, the composite z-score in assay [1] is 0.632; in assay [3], -0.191; in [4], 2.03; in [5] it was 0.77; in assay [6], 1.34; in assay [7] it was 2.55. For the same molecule, the composite z-score in [8] was 3.06; in assay [9] it was 1.19; in assay [10], 1.04; in [11], 0.978; in [13], 1.97; in assay [14], 1.15. Also, the composite z-score in [15] was 0.755; in assay [16] it was 3.15; in assay [17] it was 0.478; in assay [18] it was 0.757; in assay [19] it was -0.258; in assay [20], 0.99. This molecule also came in with a z-score in assay [2] of -1.27. In addition, in assay [12], the composite Z-score was 0.573 (inactive).

The record behind these values is PubChem BioAssay.
